Measured values taken from PubChem BioAssay AID1159580 (chemical genetic matrix, 2015).
Where “and” joins values, the source holds several entries; their conditions need not be identical. Identical values can stand only once. In all, about 5,500 compounds went through this assay and about 2,000 (36%) were called active. Roughly 18% stayed inconclusive and do not appear here. Cut-off read from the data, not from the text of the source: active = normalized growth mostly below about 0.91 (no sharp cut-off); inconclusive = no clear call, values can overlap the other calls; inactive = mostly above about 0.92. This is one part of the list.

Experiment: chemical genetic growth profiling, strain panel (AID 1159580);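 note: tested at 20 µM; growth read once vehicle control cultures reached saturation at 30 °C; 1 = growth at the plate median or of vehicle wells; lower values mean less growth of the strain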
Conditions: S. cerevisiae deletion strains, growth OD

Measured: normalized growth

CC1=NCCc2c1[nH]c1cc(O)ccc21
inactive: locus YAL013W, strain DEP1, stronger effect = lower value 0.99 | locus YAL021C, strain ccr4, stronger effect = lower value 0.923 | locus YAL026C, strain drs2, stronger effect = lower value 0.987 | locus YAL030W, strain snc1, stronger effect = lower value 0.984 | locus YBL061C, strain skt5, stronger effect = lower value 0.995 | locus YBR009C, strain hhf1, stronger effect = lower value 0.97 | locus YBR021W, strain FUR4, stronger effect = lower value 0.989 | locus YBR023C, strain chs3, stronger effect = lower value 0.994 | locus YBR171W, strain sec66, stronger effect = lower value 0.993 | locus YBR229C, strain ROT2, stronger effect = lower value 0.955 | locus YBR231C, strain swc5, stronger effect = lower value 1.02 | locus YBR279W, strain paf1, stronger effect = lower value 0.995 | locus YCL011C, strain gbp2, stronger effect = lower value 0.963 | locus YCL016C, strain dcc1, stronger effect = lower value 0.967 | locus YCL029C, strain bik1, stronger effect = lower value 0.994 | locus YCL069W, strain vba3, stronger effect = lower value 0.976 | locus YCR088W, strain abp1, stronger effect = lower value 0.99 | locus YDL005C, strain med2, stronger effect = lower value 0.995 | locus YDL035C, strain GPR1, stronger effect = lower value 0.992 | locus YDL040C, strain nat1, stronger effect = lower value 0.993 | locus YDL074C, strain BRE1, stronger effect = lower value 0.997 | locus YDL101C, strain DUN1, stronger effect = lower value 0.978 | locus YDL134C, strain PPH21, stronger effect = lower value 0.988 | locus YDL185W, strain tfp1, stronger effect = lower value 0.993 | locus YDL192W, strain arf1, stronger effect = lower value 0.992 | locus YDR001C, strain nth1, stronger effect = lower value 0.971 | locus YDR069C, strain doa4, stronger effect = lower value 0.986 | locus YDR101C, strain arx1, stronger effect = lower value 0.997 | locus YDR137W, strain rgp1, stronger effect = lower value 0.98 | locus YDR150W, strain NUM1, stronger effect = lower value 0.972 | locus YDR159W, strain sac3, stronger effect = lower value 1.02 | locus YDR162C, strain NBP2, stronger effect = lower value 0.99 | locus YDR195W, strain ref2 0.953 | locus YDR297W, strain sur2, stronger effect = lower value 0.996 | locus YDR318W, strain mcm21, stronger effect = lower value 0.994 | locus YDR334W, strain swr1, stronger effect = lower value 0.97 | locus YDR335W, strain msn5, stronger effect = lower value 0.986 | locus YDR388W, stronger effect = lower value 1 | locus YDR392W, strain spt3, stronger effect = lower value 0.93 | locus YDR502C, strain sam2, stronger effect = lower value 0.984 | locus YEL003W, strain gim4, stronger effect = lower value 0.994 | locus YEL037C, strain rad23, stronger effect = lower value 0.978 | locus YEL061C, strain CIN8 (second series), stronger effect = lower value 0.985 | locus YEL061C, strain CIN8, stronger effect = lower value 0.988 | locus YER015W, strain faa2, stronger effect = lower value 0.975 | locus YER016W, strain bim1, stronger effect = lower value 0.993 | locus YER110C, stronger effect = lower value 0.974 | locus YER111C, strain swi4, stronger effect = lower value 0.995 | locus YER155C, strain BEM2 (second series), stronger effect = lower value 1.03 | locus YER155C, strain BEM2, stronger effect = lower value 1.01 | locus YER167W, strain BCK2, stronger effect = lower value 1 | locus YFR010W, strain ubp6, stronger effect = lower value 0.983 | locus YGL078C, strain dbp3, stronger effect = lower value 0.991 | locus YGL086W, strain mad1, stronger effect = lower value 0.987 | locus YGL167C, strain pmr1, stronger effect = lower value 0.976 | locus YGL173C, strain kem1, stronger effect = lower value 0.991 | locus YGL227W, strain vid30, stronger effect = lower value 0.99 | locus YGL240W, strain doc1, stronger effect = lower value 1 | locus YGL248W, strain PDE1, stronger effect = lower value 0.99 | locus YGL253W, strain hxk2, stronger effect = lower value 0.985 | locus YGR078C, strain PAC10, stronger effect = lower value 1.01 | locus YGR135W, strain pre9, stronger effect = lower value 0.992 | locus YGR229C, strain SMI1, stronger effect = lower value 1.01 | locus YGR252W, strain gcn5, stronger effect = lower value 0.932 | locus YHR013C, strain ard1, stronger effect = lower value 0.95 | locus YHR027C, strain rpn1, stronger effect = lower value 0.966 | locus YHR030C, strain SLT2, stronger effect = lower value 0.995 and 1.01 | locus YHR079C, strain IRE1 (second series), stronger effect = lower value 0.995 | locus YHR079C, strain IRE1, stronger effect = lower value 1.01 | locus YHR094C, strain hxt1, stronger effect = lower value 0.99 | locus YHR129C, strain ARP1, stronger effect = lower value 1 | locus YHR142W, strain chs7, stronger effect = lower value 0.968 | locus YHR200W, strain rpn10, stronger effect = lower value 0.991 | locus YIL066C, strain RNR3, stronger effect = lower value 0.975 | locus YIL073C, strain SPO22, stronger effect = lower value 0.992 | locus YIL125W, strain kgd1, stronger effect = lower value 0.988 | locus YIR030C, strain dcg1, stronger effect = lower value 0.985 | locus YJL092W, strain hpr5, stronger effect = lower value 0.965 | locus YJL095W, strain BCK1 (second series), stronger effect = lower value 0.983 | locus YJL095W, strain BCK1, stronger effect = lower value 1.05 and 1.01 | locus YJL115W, strain asf1, stronger effect = lower value 0.956 | locus YJL129C, strain trk1, stronger effect = lower value 1.01 | locus YJL134W, strain LCB3, stronger effect = lower value 0.986 | locus YJL154C, strain vps35, stronger effect = lower value 0.977 | locus YJL164C, strain tpk1, stronger effect = lower value 0.95 | locus YJL166W, strain qcr8, stronger effect = lower value 1.01 | locus YJL168C, strain set2, stronger effect = lower value 0.999 | locus YJL187C, strain SWE1 (second series), stronger effect = lower value 0.991 | locus YJL187C, strain SWE1, stronger effect = lower value 0.989 | locus YJR043C, strain POL32, stronger effect = lower value 1.01 | locus YJR066W, strain TOR1, stronger effect = lower value 0.934
